From ChEMBL document CHEMBL3988442, “University of Dundee, Small-Polar-MMV Screening Library” (2021)
For some assays here: Measured potencies and affinities stand elsewhere.

Key:
Set-up in all cases: scale not given: direction of the effect not stated beside the values
[1] = target: Protein translocase subunit SecA (Escherichia coli (strain K12)) (UniProt P10408); assay: Assay to Identify E. coli SecA ATPase Inhibitors; type: functional; conditions: 30 µM
[2] = target: T1, Ubiquitin-activating enzyme e1, putative (Leishmania donovani (strain BPK282A1)) (UniProt E9BSI1); assay: Leishmania donovani Ubiquitin Activating Enzyme (LdE1); type: functional; conditions: 30 µM
T1 sequence (whole entry): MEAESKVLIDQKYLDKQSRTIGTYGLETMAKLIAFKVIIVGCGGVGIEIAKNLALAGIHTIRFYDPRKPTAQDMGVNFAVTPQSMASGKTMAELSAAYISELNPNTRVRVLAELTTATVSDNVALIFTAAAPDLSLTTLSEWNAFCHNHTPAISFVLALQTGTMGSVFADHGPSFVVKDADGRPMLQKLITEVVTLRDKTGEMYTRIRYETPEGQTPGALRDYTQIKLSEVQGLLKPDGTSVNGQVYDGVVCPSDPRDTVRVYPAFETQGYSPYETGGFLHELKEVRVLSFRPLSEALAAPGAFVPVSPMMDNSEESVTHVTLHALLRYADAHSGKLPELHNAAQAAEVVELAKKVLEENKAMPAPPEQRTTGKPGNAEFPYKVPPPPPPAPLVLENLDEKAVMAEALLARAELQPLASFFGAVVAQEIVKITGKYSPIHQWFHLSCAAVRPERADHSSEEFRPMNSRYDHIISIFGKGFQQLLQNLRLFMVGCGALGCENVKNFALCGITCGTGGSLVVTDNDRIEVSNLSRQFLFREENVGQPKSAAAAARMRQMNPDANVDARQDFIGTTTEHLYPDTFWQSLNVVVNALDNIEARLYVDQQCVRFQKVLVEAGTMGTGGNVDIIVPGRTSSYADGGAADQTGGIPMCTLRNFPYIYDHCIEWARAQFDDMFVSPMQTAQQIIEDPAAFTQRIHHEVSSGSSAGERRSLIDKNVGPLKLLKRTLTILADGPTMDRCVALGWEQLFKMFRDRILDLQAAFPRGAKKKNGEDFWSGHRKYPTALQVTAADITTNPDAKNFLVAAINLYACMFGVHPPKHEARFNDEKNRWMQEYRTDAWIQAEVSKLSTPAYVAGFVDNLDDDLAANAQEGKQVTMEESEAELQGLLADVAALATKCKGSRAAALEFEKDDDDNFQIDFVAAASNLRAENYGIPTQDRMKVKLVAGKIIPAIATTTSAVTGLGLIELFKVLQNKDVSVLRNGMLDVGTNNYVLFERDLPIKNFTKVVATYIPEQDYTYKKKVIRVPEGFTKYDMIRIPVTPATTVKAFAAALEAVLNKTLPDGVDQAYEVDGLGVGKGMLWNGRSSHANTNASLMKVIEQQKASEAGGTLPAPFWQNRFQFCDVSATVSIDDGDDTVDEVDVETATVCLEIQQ

[3] = target: AMP-activated protein kinase, AMPK (Homo sapiens) (UniProt P54646+O43741+P54619+Q9UGJ0+Q9Y478+Q13131+Q9UGI9); assay: AMP-dependent Kinase enzyme assay. An in vitro enzyme assay that detects ADP turnover that is directly proportional to AMPK activity. This uses naive AMPK that is activated during the assay with MK-8722; type: functional; conditions: 30 µM
[4] = target: Sialic acid-binding Ig-like lectin 9 (Homo sapiens) (UniProt Q9Y336); assay: Hs-Siglec9 ALPHAscreen SOP 20170721; conditions: 10 µM
Chain of Sialic acid-binding Ig-like lectin 9 (Homo sapiens) (Q9Y336 whole entry): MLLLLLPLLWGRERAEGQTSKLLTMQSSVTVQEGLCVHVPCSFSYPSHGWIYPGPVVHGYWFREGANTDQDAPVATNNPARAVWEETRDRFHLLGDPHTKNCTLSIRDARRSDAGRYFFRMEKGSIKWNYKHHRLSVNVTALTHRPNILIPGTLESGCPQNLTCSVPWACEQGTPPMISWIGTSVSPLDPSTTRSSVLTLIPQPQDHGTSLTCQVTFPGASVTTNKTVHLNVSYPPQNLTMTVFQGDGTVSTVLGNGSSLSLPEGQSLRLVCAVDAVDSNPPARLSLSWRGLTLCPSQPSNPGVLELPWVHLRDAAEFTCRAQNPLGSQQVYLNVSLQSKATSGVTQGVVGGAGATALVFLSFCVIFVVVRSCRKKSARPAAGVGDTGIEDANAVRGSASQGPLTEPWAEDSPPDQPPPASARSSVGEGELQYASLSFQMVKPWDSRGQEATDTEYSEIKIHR

[5] = tested on: Trypanosoma cruzi; assay: Trypanosoma cruzi phosphomannomutase and mannose-1-phosphate guanylyltransferase assay; type: functional; conditions: 10 µM
[6] = target: T2, Arginase-2, mitochondrial (Homo sapiens) (UniProt P78540); assay: in vitro enzyme assay to detect the production of urea directly proportional to the activity of Arginase II; type: functional; conditions: 33.3 µM; further: in the data most compounds retested in dose-response had high values
T2 sequence (whole entry): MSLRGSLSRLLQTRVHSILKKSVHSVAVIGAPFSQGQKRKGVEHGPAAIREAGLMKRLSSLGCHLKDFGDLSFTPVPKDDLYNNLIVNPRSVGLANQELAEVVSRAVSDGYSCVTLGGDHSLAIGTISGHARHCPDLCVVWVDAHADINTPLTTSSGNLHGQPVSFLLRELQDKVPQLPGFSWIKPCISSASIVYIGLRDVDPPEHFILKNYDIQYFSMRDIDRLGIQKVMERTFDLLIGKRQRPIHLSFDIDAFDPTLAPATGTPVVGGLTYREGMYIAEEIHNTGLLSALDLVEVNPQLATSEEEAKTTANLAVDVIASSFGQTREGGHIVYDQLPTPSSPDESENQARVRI

[7] = target: T3, Proteasome subunit beta (Trypanosoma cruzi) (UniProt O96673); assay: Trypanosoma cruzi proteasome chymotrypsin-like activity (TcProtChymo) assay.; further: in the data most compounds retested in dose-response had high values; type: functional; conditions: 9.37 µM
T3 sequence (whole entry): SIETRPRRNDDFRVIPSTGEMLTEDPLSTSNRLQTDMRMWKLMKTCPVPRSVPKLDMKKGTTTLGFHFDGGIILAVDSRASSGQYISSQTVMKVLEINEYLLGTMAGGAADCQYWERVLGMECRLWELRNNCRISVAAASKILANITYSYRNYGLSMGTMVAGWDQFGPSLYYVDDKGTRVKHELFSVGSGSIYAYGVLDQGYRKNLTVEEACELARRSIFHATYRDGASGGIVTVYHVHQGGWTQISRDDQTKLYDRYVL

[8] = organism: Homo sapiens; assay: To identify inhibition of the IFN signalling (Jak-Stat) pathway via expression of an eGFP reporter gene under the control of an IFN-stimulated response element (ISRE) containing MxA promoter.; type: functional; conditions: 30 µM
[9] = target: T4, Tyrosyl-tRNA synthetase, putative (Trypanosoma cruzi (strain CL Brener)) (UniProt Q4DSP6); assay: Trypanosoma cruzi tyrosyl tRNA synthetase (TcYRS) _High Tyrosine SOP; type: functional; conditions: 30 µM; further: in the data most compounds retested in dose-response had high values
T4 sequence (whole entry): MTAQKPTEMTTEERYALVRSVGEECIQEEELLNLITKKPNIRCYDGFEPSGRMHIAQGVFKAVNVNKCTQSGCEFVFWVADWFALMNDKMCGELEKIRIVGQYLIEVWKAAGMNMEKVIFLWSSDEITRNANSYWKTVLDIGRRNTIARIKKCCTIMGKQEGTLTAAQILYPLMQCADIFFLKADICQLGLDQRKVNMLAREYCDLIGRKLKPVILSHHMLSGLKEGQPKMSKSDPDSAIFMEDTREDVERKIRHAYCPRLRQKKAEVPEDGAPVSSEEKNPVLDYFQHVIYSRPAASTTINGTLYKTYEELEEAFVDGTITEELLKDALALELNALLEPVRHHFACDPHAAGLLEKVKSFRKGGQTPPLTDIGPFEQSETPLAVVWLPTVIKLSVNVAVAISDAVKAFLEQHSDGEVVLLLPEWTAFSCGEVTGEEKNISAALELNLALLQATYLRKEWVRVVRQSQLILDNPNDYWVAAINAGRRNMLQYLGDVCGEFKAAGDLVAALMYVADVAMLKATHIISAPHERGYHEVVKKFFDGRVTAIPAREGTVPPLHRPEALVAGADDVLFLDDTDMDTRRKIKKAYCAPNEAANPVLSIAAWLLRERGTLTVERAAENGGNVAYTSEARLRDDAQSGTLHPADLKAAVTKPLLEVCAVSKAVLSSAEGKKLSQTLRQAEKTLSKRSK

[10] = target: T4, Tyrosyl-tRNA synthetase, putative (Trypanosoma cruzi (strain CL Brener)); assay: Trypanosoma cruzi tyrosyl tRNA synthetase (TcYRS) SOP; type: functional; conditions: 30 µM
[11] = target: Chromo domain-containing protein 1 (Saccharomyces cerevisiae (strain ATCC 204508 / S288c) (Baker's yeast)) (UniProt P32657); assay: ScCHD-1 Enzyme Inhibition Assay; type: functional; conditions: 30 µM; further: in the data most compounds retested in dose-response had high values
Chain of Chromo domain-containing protein 1 (Saccharomyces cerevisiae (strain ATCC 204508 / S288c) (Baker's yeast)) (P32657 whole entry, the tested form may be a part): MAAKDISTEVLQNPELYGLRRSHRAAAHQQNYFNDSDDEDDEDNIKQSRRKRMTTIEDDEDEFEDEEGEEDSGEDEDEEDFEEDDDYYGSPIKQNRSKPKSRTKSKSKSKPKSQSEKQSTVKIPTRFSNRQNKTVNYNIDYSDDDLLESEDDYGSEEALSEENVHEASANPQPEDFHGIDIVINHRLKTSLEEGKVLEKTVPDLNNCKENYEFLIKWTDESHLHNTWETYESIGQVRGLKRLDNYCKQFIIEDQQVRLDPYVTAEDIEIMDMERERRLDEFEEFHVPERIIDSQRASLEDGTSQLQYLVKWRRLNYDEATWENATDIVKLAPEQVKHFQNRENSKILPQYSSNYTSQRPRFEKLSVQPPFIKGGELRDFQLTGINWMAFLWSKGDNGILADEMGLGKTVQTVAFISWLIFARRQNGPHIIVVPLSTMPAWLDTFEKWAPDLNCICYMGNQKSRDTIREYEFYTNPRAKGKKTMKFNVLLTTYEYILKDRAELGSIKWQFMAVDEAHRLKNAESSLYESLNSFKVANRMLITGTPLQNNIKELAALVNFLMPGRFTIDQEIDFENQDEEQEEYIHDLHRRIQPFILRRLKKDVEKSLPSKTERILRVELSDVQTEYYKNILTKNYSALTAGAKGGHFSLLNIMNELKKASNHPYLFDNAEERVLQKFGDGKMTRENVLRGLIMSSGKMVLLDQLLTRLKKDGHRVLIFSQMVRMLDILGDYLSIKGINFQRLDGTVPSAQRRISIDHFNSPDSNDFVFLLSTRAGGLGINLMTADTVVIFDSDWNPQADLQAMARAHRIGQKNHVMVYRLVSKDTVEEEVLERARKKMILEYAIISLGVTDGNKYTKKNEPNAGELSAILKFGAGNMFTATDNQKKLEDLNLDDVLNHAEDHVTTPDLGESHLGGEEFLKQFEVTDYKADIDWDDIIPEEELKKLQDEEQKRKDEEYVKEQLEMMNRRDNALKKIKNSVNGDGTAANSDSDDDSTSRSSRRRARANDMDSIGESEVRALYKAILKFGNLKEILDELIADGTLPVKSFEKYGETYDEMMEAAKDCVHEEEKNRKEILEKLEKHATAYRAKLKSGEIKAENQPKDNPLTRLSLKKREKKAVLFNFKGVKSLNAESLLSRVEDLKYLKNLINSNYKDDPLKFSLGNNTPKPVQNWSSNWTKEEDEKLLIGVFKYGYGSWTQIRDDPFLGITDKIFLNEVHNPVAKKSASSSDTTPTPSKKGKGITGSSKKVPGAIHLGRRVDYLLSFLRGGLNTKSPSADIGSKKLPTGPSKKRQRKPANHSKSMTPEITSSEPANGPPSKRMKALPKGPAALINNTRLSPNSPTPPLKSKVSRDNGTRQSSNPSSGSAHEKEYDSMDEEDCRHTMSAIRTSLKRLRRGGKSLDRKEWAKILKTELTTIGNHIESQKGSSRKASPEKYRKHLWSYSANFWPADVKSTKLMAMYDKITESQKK

Chain of Protein translocase subunit SecA (Escherichia coli (strain K12)) (P10408 whole entry): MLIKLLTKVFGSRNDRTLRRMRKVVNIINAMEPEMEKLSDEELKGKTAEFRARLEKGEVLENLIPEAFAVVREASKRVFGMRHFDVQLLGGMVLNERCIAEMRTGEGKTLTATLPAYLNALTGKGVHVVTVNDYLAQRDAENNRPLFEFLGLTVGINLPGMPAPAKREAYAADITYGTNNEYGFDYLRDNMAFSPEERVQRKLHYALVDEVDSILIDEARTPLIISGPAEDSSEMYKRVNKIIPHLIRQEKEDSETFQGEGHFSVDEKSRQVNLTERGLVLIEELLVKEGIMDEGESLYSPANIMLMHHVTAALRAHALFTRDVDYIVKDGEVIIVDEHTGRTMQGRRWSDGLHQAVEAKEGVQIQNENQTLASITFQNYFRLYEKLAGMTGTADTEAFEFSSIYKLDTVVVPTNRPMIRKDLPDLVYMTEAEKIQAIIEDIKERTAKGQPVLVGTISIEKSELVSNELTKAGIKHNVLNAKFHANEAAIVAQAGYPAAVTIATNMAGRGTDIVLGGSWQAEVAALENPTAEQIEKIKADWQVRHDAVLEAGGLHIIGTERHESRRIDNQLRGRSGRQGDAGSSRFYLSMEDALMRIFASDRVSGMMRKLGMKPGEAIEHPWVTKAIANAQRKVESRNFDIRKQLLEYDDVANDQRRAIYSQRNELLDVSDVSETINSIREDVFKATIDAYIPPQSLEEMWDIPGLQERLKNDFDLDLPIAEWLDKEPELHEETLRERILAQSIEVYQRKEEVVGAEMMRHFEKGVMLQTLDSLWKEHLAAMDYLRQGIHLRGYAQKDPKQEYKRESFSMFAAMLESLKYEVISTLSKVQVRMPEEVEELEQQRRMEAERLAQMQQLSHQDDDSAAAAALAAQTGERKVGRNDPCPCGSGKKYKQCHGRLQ

| SMILES | Percent Effect [1] [%] | Percent Effect [2] [%] | Percent Effect [3] [%] | Percent Effect [4] [%] | Percent Effect [5] [%] | Percent Effect [6] [%] | Percent Effect [7] [%] | Percent Effect [8] [%] | Percent Effect [9] [%] | Percent Effect [10] [%] | Percent Effect [11] [%] |
| --- | --- | --- | --- | --- | --- | --- | --- | --- | --- | --- | --- |
| CCOCCn1c(=O)[nH]c2cc(C(=O)N(C)Cc3nc(C)cs3)ccc21 | -0.0499 | 8.11 | -5.57 | 8.59 | -2.9 | 0.476 | 21 | 1.41 | 5.82 | 17.1 | -3.61 |
| CC(=O)N1CCN(Cc2nnc(C(C)(C)C)o2)CC1 | 0.446 | 5.41 | -5.16 | -0.469 | -0.772 | 2.86 | 14.3 | 7.35 | 1.59 | 9.76 | -3.99 |
| Cc1nnc(N2C[C@H](C(=O)NCC3CC3)[C@@H]3CCO[C@@H]3C2)s1 | 0.351 | 0 | 3.72 | 2.6 | -6.02 | -3.23 | 0.696 | 7.74 | 0 | 1.28 | -1.37 |
| COc1ccc(OC)c(NC(=O)NCC(O)c2ccc(F)c(F)c2)c1 (configuration not stated) | -0.0799 | 8.86 | 8.98 | -1.21 | -5.44 | 3.23 | 15.6 | 9.13 | -1.04 | 5.06 | -21.5 |
| CN(C)S(=O)(=O)N1CC[C@@H]2CN(Cc3cnn(C)c3)C[C@@H]2C1 | -6.2 | -2.6 | 26.8 | -2.67 | -4.63 | 0.645 | 0.696 | 33.3 | -1.06 | -1.28 | -3.27 |
| CC(C)(C)OC(=O)N1CCN(C(=O)c2sccc2C2CC2)CC1 | -1.99 | 8.86 | 5.24 | 1.31 | -2.56 | 9.25 | 6.17 | -13.8 | 3.12 | 5.06 | -5.68 |
| Cc1csc2nc3n(c(=O)c12)CCN(C(=O)c1ccncc1)CC3 | -6.48 | 20.3 | 7.17 | -3.24 | 1.78 | -2.09 | 9.83 | 12.7 | 2.15 | 11.7 | -13.5 |
| COCCOc1ccccc1C(=O)N1CCCCC1c1nccs1 (configuration not stated) | -5.08 | 5.41 | -31.5 | 16.3 | 7.45 | -2.81 | 2.52 | -0.874 | 4.43 | 11.1 | -14.3 |
| N#CCCN(C(=O)CN1CCCC1c1ccsc1)c1ccccc1F (configuration not stated) | -3.56 | -18.9 | -2.34 | -0.732 | -2.51 | -8.69 | -0.718 | 16.7 | 3.96 | 1.22 | 21.4 |
| CCCn1c(C)c(CC(=O)NC)c2c1CC(C)(C)CC2=O | -4.47 | 2.6 | -16 | 0.225 | -1.08 | -6.9 | 2.66 | 2.97 | 5.38 | 8.64 | 2.86 |
| CS(=O)(=O)c1ccc(CNCC2CCN(CCO)CC2)cc1 | -6.48 | 0 | -13.5 | 3.88 | -4.9 | -3.64 | 6.03 | 21.2 | -2.15 | -5 | -3.22 |
| O=C(c1nc(=O)[nH][nH]1)N1CCCC(c2cc(C(F)(F)F)[nH]n2)C1 (configuration not stated) | -9.02 | -8.11 | -7.65 | 26.3 | 11.2 | 2.77 | 10.8 | 15.2 | 5.94 | 13.4 | -7.89 |
| Cn1cnnc1C1CCCN(C(=O)c2n[nH]c3ccccc23)C1 (configuration not stated) | -3.18 | 18.2 | -8.06 | -14.8 | 5.19 | -3.16 | 13.8 | -1.86 | 8.57 | 32.9 | -21.5 |
| c1coc(CN2Cc3nccn3CC(Cn3cncn3)C2)c1 (configuration not stated) | -4.49 | -2.74 | -1.24 | 1.11 | -2.38 | -4.39 | 6.25 | -3.99 | 1.04 | 1.24 | -1.23 |
| O=C1N(c2cccc(Cl)c2)Cc2nc(=O)n(Cc3cccc(F)c3)n21 | -2.59 | -1.33 | 3.81 | 5.37 | -4.71 | -10.4 | 6.1 | 7.11 | -1.06 | 2.56 | -8.79 |
| c1ccc(Cn2ccnc2CN2CCOC(Cn3cccn3)C2)cc1 (configuration not stated) | -9.1 | 3.8 | 9.54 | 2.25 | -7.69 | -5.81 | 4.12 | 2.94 | 8.33 | 17.7 | -16.1 |
| Cc1cc(C)cc(NC(=O)CN2CCCC(n3cncn3)C2)c1 (configuration not stated) | -3.62 | 8.11 | 1.86 | 6.56 | 8.08 | -1.66 | 1.44 | 3.59 | 2.97 | 15.8 | -2.91 |
| O=C(CCN1CCCC1c1cccs1)N1CCc2sccc2C1 (configuration not stated) | 0.699 | -29.7 | -9.71 | 3.83 | -1.6 | -18 | 3.96 | 5.67 | 3.45 | -11.1 | 2.06 |
| Cc1ccoc1-c1nnc(CNCCn2cccn2)o1 | -0.597 | 22.8 | -3.87 | -12.1 | 3.12 | 1.52 | 7.29 | 23.9 | 7.39 | 24.1 | -15.5 |
| Cc1cc(C(=O)N2C[C@@H]3COC[C@]3(COCc3cccnc3)C2)no1 | -2.45 | 33.8 | 4.4 | -2.26 | -3.45 | 3.23 | 7.31 | 4.17 | -2.12 | 8.97 | -5.95 |
| CCOC1CCN(C(=O)c2c(Cl)c3ccccc3n2C)CC1 | -2.47 | 0 | -0.042 | 1.92 | -2.43 | 3.12 | 13.4 | -2.41 | -2.73 | 11.1 | -4.88 |
| O=C(Cn1cc(I)cn1)Nc1cccnc1 | -7.8 | 0 | 2.58 | 6.82 | 1.85 | -10.7 | 16.4 | 4.4 | 3.19 | 7.79 | -7.88 |
